The results in this text go back to PubChem BioAssay (NCI).

Some test systems named below: RPMI-8226 leukemia; OVCAR-5 ovarian; OVCAR-4 ovarian; SK-OV-3 ovarian; IGROV1 ovarian; OVCAR-3 ovarian; HS 578T breast; NCI/ADR-RES ovarian; OVCAR-8 ovarian.
Assay in all cases: NCI-60 one-dose screen, 48 h (100 = growth as untreated, 0 = no growth, -100 = all killed)
What all share (details): 10 µM

Compounds without any hit were thinned out: in the full panel of roughly 83,000, 20% have a hit.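 Cells were grown in 96-well plates and exposed to the test compound at a single concentration for 48 hours; results are reported as percent growth, with values below 10 considered active.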 Unmarked numbers belong to inactive results. The source made the active and inactive calls.

Regarding `C/C(=C\CC/C=C(\C)CC/C=C(\C)CC[C@@H](O)C(C)(C)O)CC/C=C(\C)CC[C@@H](O)C(C)(C)O`, the growth with RPMI-8226 leukemia was -11.4% (active); with OVCAR-5 ovarian, 56.1%; in the assay on OVCAR-4 ovarian it was 42%; in the assay with SK-OV-3 ovarian it was 64.4%; with IGROV1 ovarian it was 76.8%; in the assay on OVCAR-3 ovarian, 42.6%. Also, the growth in the assay on HS 578T breast is 39%; in the assay with NCI/ADR-RES ovarian, 30.2%.
Take `Cc1nc(Nc2nc(C)c3ccc(OCCN4CCOCC4)cc3n2)[nH]c(=O)c1C`: the growth was 7.09% (active) with RPMI-8226 leukemia; 0.429% (active) in the assay on OVCAR-8 ovarian; -39.9% (active) in the assay on OVCAR-5 ovarian; -22.1% (active) in the assay on OVCAR-4 ovarian; -14% (active) in the assay on IGROV1 ovarian; 3.38% (active) in the assay on OVCAR-3 ovarian. The figures for the growth in the assay with HS 578T breast and in the assay on NCI/ADR-RES ovarian were 11.9% and -19.5% (active), respectively.
As for `O=C(Nc1ccc(OCc2ccccc2)cc1)Nc1ccc(Cl)c(C(F)(F)F)c1`, the growth with RPMI-8226 leukemia is -30.4% (active); with OVCAR-8 ovarian it was 2.36% (active); with OVCAR-5 ovarian, 18.5%; in the assay on OVCAR-4 ovarian, 11.2%; in the assay on SK-OV-3 ovarian, -29.7% (active); in the assay on IGROV1 ovarian it was 19%. In addition, the growth was 7.77% (active) in the assay on OVCAR-3 ovarian, -0.0644% (active) with HS 578T breast and 1.39% (active) in the assay with NCI/ADR-RES ovarian.
Regarding `O=C(c1ccc(Cl)cc1)C1[C@H](c2ccc(Br)cc2)[C@@H](c2ccccc2)NC12C(=O)Nc1ccc(Cl)cc12` (stereo partly drawn), the growth in the assay on RPMI-8226 leukemia was -15.4% (active); in the assay on OVCAR-8 ovarian, -55% (active); in the assay on OVCAR-5 ovarian, -89.5% (active); in the assay on OVCAR-4 ovarian, 3.2% (active); in the assay on IGROV1 ovarian it was -72.4% (active); in the assay with OVCAR-3 ovarian, -88% (active). In addition, the growth in the assay with HS 578T breast was -14% (active); in the assay on NCI/ADR-RES ovarian, -89.9% (active).
Regarding `CC(=O)Nc1ccc(-c2cn(-c3cccc(C(=O)Nc4cc(C(F)(F)F)cc(C(F)(F)F)c4)c3)nn2)cn1`, the growth with RPMI-8226 leukemia is -43.7% (active); with OVCAR-5 ovarian, -10.6% (active); in the assay with OVCAR-4 ovarian, -24.6% (active); in the assay with SK-OV-3 ovarian it was -21.1% (active); with IGROV1 ovarian, -38.4% (active); in the assay with OVCAR-3 ovarian, -30.9% (active). Moreover, the growth with HS 578T breast is -9.63% (active); in the assay on NCI/ADR-RES ovarian, 1.76% (active).
As to `Cc1cc(C)nc(SCC(=O)Nc2ccc(S(N)(=O)=O)cc2)n1`, the growth in the assay with RPMI-8226 leukemia was 99.5%; in the assay on OVCAR-5 ovarian it was 107%; in the assay on OVCAR-4 ovarian, 112%; with SK-OV-3 ovarian it was 106%; with IGROV1 ovarian, 109%; with OVCAR-3 ovarian, 113%. The growth in the assay with HS 578T breast is 114%; with NCI/ADR-RES ovarian it was 106%.
For `O=C1Nc2ccc(F)cc2/C1=C/c1cccc(OCc2ccccn2)c1`, the growth with RPMI-8226 leukemia is 18.6%; in the assay with OVCAR-5 ovarian it was 60.4%; with OVCAR-4 ovarian, 61.3%; in the assay with SK-OV-3 ovarian, 69.6%; in the assay with IGROV1 ovarian, 41.9%; in the assay on OVCAR-3 ovarian, 27%. Also, the results for the growth in the assay on HS 578T breast and in the assay on NCI/ADR-RES ovarian were -6.56% (active) and 7.99% (active), respectively.
Turning to `COc1ccc(-c2nc(S(=O)(=O)c3ccccc3)c(S(C)(=O)=O)o2)cc1`, the growth with RPMI-8226 leukemia is -39.9% (active); with OVCAR-8 ovarian, -28.3% (active); with OVCAR-5 ovarian, -77.2% (active); in the assay with OVCAR-4 ovarian it was -87% (active); with IGROV1 ovarian, 77.2%; with OVCAR-3 ovarian, -81.8% (active). Further, the growth in the assay with HS 578T breast was 75.2%; with NCI/ADR-RES ovarian it was 0.892% (active).
In the case of `COc1ccc(N2N=C(c3ccc4c(c3)OCCO4)CC2c2cccc(NC(=O)CCCNS(=O)(=O)c3ccc(F)cc3)c2)cc1` (stereo not drawn), the growth with RPMI-8226 leukemia was 41.2%; in the assay on OVCAR-5 ovarian, 89%; with OVCAR-4 ovarian, 60%; with SK-OV-3 ovarian it was 101%; in the assay with IGROV1 ovarian it was 81.5%; in the assay with OVCAR-3 ovarian, 81.3%. Also, the growth is 78.7% in the assay on HS 578T breast and 88.5% in the assay with NCI/ADR-RES ovarian.
In the case of `O=C(Nc1ccc(OCC(=O)c2ccccc2)cc1)Nc1ccc(Cl)c(C(F)(F)F)c1`, the growth was 7.07% (active) with RPMI-8226 leukemia; 35.8% with OVCAR-5 ovarian; 22.9% with OVCAR-4 ovarian; 16.4% with SK-OV-3 ovarian; 28.9% in the assay on IGROV1 ovarian; 23.8% with OVCAR-3 ovarian. Also, the growth in the assay with HS 578T breast is 9.19% (active); with NCI/ADR-RES ovarian, 18.5%.
As for `Cc1ccc(C(=O)NCCCNc2nc(Nc3ccc(N4CCN(C)CC4)cc3)nc3ccsc23)cc1`, the growth with RPMI-8226 leukemia was 10.1%; in the assay with OVCAR-8 ovarian, 29.2%; in the assay with OVCAR-5 ovarian, 69.1%; in the assay on OVCAR-4 ovarian, 39.6%; in the assay on IGROV1 ovarian, 69.2%; in the assay on OVCAR-3 ovarian it was 31%. The growth is 66.9% in the assay with HS 578T breast and 46.5% with NCI/ADR-RES ovarian.
On to `CCN1CCN(c2ccc(NC(=O)Nc3ccc(-c4cc(C(=O)NC(C)C)c5ncccc5n4)cc3)cc2C(F)(F)F)CC1`, for which the growth in the assay with RPMI-8226 leukemia was -43.3% (active); with OVCAR-5 ovarian, -83.2% (active); in the assay on OVCAR-4 ovarian, -83.2% (active); in the assay with SK-OV-3 ovarian, -91% (active); with IGROV1 ovarian it was -86% (active); with OVCAR-3 ovarian it was -60.1% (active). Further, the growth in the assay with HS 578T breast is -37.7% (active); in the assay on NCI/ADR-RES ovarian, -66.9% (active).
For the compound `CC1(C)CC[C@]2(C(=O)NCCCNCCCCNCCCN)CC[C@]3(C)C(=CC[C@@H]4[C@@]5(C)Cc6c([nH]c7ccccc67)C(C)(C)[C@@H]5CC[C@]43C)[C@H]2C1`, the growth in the assay on RPMI-8226 leukemia is 68.3%; with OVCAR-8 ovarian, 98.6%; in the assay on OVCAR-5 ovarian, 91.1%; in the assay with OVCAR-4 ovarian, 102%; in the assay with IGROV1 ovarian, 77.3%; in the assay with OVCAR-3 ovarian, 118%. In addition, the growth is 93.6% in the assay on HS 578T breast and 93.2% with NCI/ADR-RES ovarian.
For the compound `COc1ccc(-c2nc(S(=O)(=O)c3ccc(C)cc3)c(S(=O)(=O)CC(=O)N(C)Cc3ccccc3)o2)cc1`, the growth in the assay with RPMI-8226 leukemia was -35.3% (active); in the assay on OVCAR-5 ovarian, 63.1%; with OVCAR-4 ovarian, 68.5%; with SK-OV-3 ovarian, 98.4%; in the assay with IGROV1 ovarian, 66.3%; in the assay on OVCAR-3 ovarian, 1.33% (active). Moreover, the values for the growth in the assay on HS 578T breast and with NCI/ADR-RES ovarian were 67.2% and 28.8%, respectively.
For `CN1CCN(c2ccc(C(=O)/C=C/c3cc(Br)ccc3F)cc2)CC1`, the growth with RPMI-8226 leukemia was -24.7% (active); in the assay with OVCAR-8 ovarian, 64.2%; in the assay on OVCAR-5 ovarian, 135%; in the assay with OVCAR-4 ovarian, 59.6%; in the assay with IGROV1 ovarian, 33.1%; in the assay with OVCAR-3 ovarian, 33.8%. Besides, the growth in the assay on HS 578T breast is 95.1%; in the assay with NCI/ADR-RES ovarian, 35.3%.
Turning to `O=C1Nc2ccc(Cl)cc2/C1=C/c1cccc(OCc2ccccc2)c1`, the growth in the assay on RPMI-8226 leukemia was -28.1% (active); in the assay with OVCAR-5 ovarian, 69.2%; in the assay on OVCAR-4 ovarian, 33.5%; with SK-OV-3 ovarian, 75.3%; in the assay on IGROV1 ovarian, 36.7%; in the assay with OVCAR-3 ovarian, 8.28% (active). Also, the growth in the assay with HS 578T breast was 6.44% (active); in the assay with NCI/ADR-RES ovarian, 8.34% (active).
`Cc1ccc(-c2cc(-c3cc4ccccc4nc3Cl)[nH]c(=S)n2)cc1`: the growth in the assay with RPMI-8226 leukemia is 64.6%; in the assay with OVCAR-8 ovarian, 68.2%; with OVCAR-5 ovarian it was 87%; in the assay on OVCAR-4 ovarian, 80.6%; in the assay with IGROV1 ovarian it was 58.7%; in the assay with OVCAR-3 ovarian, 68.4%. For the same compound, the figures for the growth with HS 578T breast and in the assay on NCI/ADR-RES ovarian were 32.2% and 42%, respectively.
As to `CCOC(=O)C1=C(N)N(c2ccc(Cl)cc2)C2=C(C(=O)CC(C)(C)C2)C1c1ccc(N2CCOCC2)cc1` (stereo not drawn), the growth with RPMI-8226 leukemia was 99.9%; with OVCAR-8 ovarian, 100%; in the assay on OVCAR-5 ovarian, 106%; with OVCAR-4 ovarian, 105%; in the assay on SK-OV-3 ovarian, 109%; in the assay on IGROV1 ovarian it was 98%. The growth with OVCAR-3 ovarian was 102%; with HS 578T breast it was 109%; in the assay on NCI/ADR-RES ovarian, 97.4%.
On to `O=C1Nc2ccc(Cl)cc2/C1=C/c1cccc(OCc2ccccn2)c1`, for which the growth with RPMI-8226 leukemia was -45.3% (active); in the assay on OVCAR-8 ovarian, -42.6% (active); in the assay on OVCAR-5 ovarian it was -45.2% (active); with OVCAR-4 ovarian, 4.17% (active); with SK-OV-3 ovarian, 4.02% (active); in the assay on IGROV1 ovarian it was 0.125% (active). Moreover, the results for the growth in the assay on OVCAR-3 ovarian, with HS 578T breast and in the assay on NCI/ADR-RES ovarian were -35.8% (active), -1.17% (active) and -23.8% (active), respectively.
`O=C(c1ccc(O)cc1)C1[C@H](c2ccc(Br)cc2)[C@@H](c2ccccc2)NC12C(=O)Nc1ccc(Br)cc12` (stereo partly drawn): the growth with RPMI-8226 leukemia is 1.12% (active); in the assay on OVCAR-8 ovarian it was 12%; in the assay on OVCAR-5 ovarian, -4.82% (active); in the assay on OVCAR-4 ovarian, 14.3%; with IGROV1 ovarian it was -6.01% (active); in the assay with OVCAR-3 ovarian, -38.9% (active). Besides, the growth was -6.2% (active) in the assay with HS 578T breast and -2.8% (active) with NCI/ADR-RES ovarian.
